# Source: PubChem BioAssay (EPA / NIEHS)
# Where “and” joins values, the source holds several entries; their conditions need not be identical. Equal entries are not always repeated. Inconclusive results are not listed. A structure can be active in one record and inactive in another. Calls of active or inactive are those of the source. Rule for the calls, unless noted: active = hit-call score of the fitted dose curve at least 0.9, where 1 is the maximum; inconclusive = response in the unintended direction; inactive = score below 0.9.
# What was measured:
# [1] = read-out: X-box binding protein 1 (XBP1), XBP1 (gene 7494); assay: LTEA_HepaRG_XBP1: Life Technologies and Expression Analysis (LTEA) Assay for X-box binding protein 1 (XBP1) using HepaRG (AID 2283540; active = hit-call score of the fitted dose curve at least 0.9, where 1 is the maximum; inactive = score below 0.9); conditions: mRNA level, 48 h; actives raise or lower the signal
# Summary of the method: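 Transcript levels of XBP1, measured by qRT-PCR and normalised to three housekeeping genes, were fitted bidirectionally relative to 0.5% DMSO controls. Human HepaRG cells received eight-point half-log dilutions from 100 uM for 48 h.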
# [2] = TOX21_p53_BLA_p2_viability: Viability Assessment in the Tox21 HCT-116 p53 Agonism Beta-lactamase Assay, Phase 2 (AID 2283591);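 note: compound exposure lasted 16 h at 37 °C; actives lower the ATP signal meaning cytotoxicity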
# Summary of the method: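 Cytotoxicity readout: CellTiter-Glo ATP luminescence, 30 min at room temperature, after the beta-lactamase read. Cells were HCT116 exposed 16 h at 37C to compounds pin-transferred at 217-fold dilution from DMSO stocks.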
# [3] = target: Cellular tumor antigen p53 (Homo sapiens) (UniProt P04637); assay: TOX21_p53_BLA_p2_ratio: Tox21 HCT-116 p53 Agonism Beta-lactamase Assay, Ratio, Phase 2 (AID 2283592)
# Cellular tumor antigen p53 (Homo sapiens), sequence (P04637 whole entry, looked up): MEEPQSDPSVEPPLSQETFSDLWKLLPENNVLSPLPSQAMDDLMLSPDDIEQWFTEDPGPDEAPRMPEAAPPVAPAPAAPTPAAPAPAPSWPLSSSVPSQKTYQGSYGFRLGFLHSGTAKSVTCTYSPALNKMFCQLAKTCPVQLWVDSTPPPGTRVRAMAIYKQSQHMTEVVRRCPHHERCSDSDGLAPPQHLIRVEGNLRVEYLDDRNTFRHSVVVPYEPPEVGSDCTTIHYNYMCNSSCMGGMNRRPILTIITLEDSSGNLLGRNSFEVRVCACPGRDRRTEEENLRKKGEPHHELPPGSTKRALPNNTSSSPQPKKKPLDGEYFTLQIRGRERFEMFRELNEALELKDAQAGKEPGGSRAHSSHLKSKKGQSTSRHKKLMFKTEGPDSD
# Summary of the method: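 Plated HCT116 p53-bla cells (4000/well) received compound after 5 h, then 16 h at 37C/5% CO2. CCF4-AM added, 2 h RT. Ratio of 460 to 530 nm emission taken as the p53 reporter signal.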
# [4] = TOX21_p53_BLA_p4_viability: Viability Assessment in the Tox21 HCT-116 p53 Agonism Beta-lactamase Assay, Phase 4 (AID 2283597);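 note: hits lower the luminescence signal meaning cytotoxicity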
# Summary of the method: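 Readout: ATP luminescence (CellTiter-Glo), measured 30 min after reagent addition at RT. The reagent followed a 2 h CCF4-AM incubation, and the cells had been exposed to compound for 16 h at 37C.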
# [5] = target: Cellular tumor antigen p53 (Homo sapiens) (UniProt P04637); assay: TOX21_p53_BLA_p5_ratio: Tox21 HCT-116 p53 Agonism Beta-lactamase Assay, Ratio, Phase 5 (AID 2283599)
# Summary of the method: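 Beta-lactamase reporter ratio (blue 460 nm over green 530 nm, 405 nm excitation) after 2 h CCF4-AM loading, in HCT-116 cells exposed 16 h at 37 C to compounds pinned at 217-fold dilution. Increases relative to DMSO baseline scored.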
# [6] = TOX21_p53_BLA_p5_viability: Viability Assessment in the Tox21 HCT-116 p53 Agonism Beta-lactamase Assay, Phase 5 (AID 2283600)
# Summary of the method: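 Workflow: seed 4000 cells per well, wait 5 h, add compounds (DMSO, 217-fold dilution), incubate 16 h, load CCF4-AM 2 h, add CellTiter-Glo, read luminescence after 30 min.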
# [7] = target: Cellular tumor antigen p53 (Homo sapiens) (UniProt P04637); assay: TOX21_p53_BLA_p4_ratio: Tox21 HCT-116 p53 Agonism Beta-lactamase Assay, Ratio, Phase 4 (AID 2283601)
# Summary of the method: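 Signal is the blue/green (460nm/530nm) ratio of cleaved versus uncleaved CCF4-AM substrate, read after 2 h substrate loading. Cells were HCT116 carrying the p53-responsive beta-lactamase reporter, dosed 16 h at 37C, 5% CO2; CellTiter-Glo measured in parallel.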
# [8] = Tanguay_ZF_120hpf_MORT_legacy: (Legacy) Oregon State University Tanguay Lab 120 Hour Post-fertilization zebrafish Assay for Mortality (AID 2283633);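 for AC50: fitted as increase in binary mortality versus DMSO negative control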
# Summary of the method: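 5D WT zebrafish, chorion removed 4 hpf; 1 embryo/well from 6 hpf; static exposure to 120 hpf, 28C, dark, sealed. Final DMSO 0.64%. Readout: binary mortality, brightfield, 24 + 120 hpf; DMSO as negative control.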
# [9] = Tanguay_ZF_120hpf_AXIS_legacy: (Legacy) Oregon State University Tanguay Lab 120 Hour Post-fertilization zebrafish Assay for Body Axis Malformation (AID 2283635);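 for AC50: potency for an increased fraction of larvae scored with body axis malformation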
# Summary of the method: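 Chorion is removed with pronase at 4 hpf, then single 6 hpf embryos are dosed (final DMSO 0.64%) and held statically at 28C in sealed, foil-covered plates. At 120 hpf body axis malformation is recorded as present or absent.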
# [10] = Tanguay_ZF_120hpf_EYE_legacy: (Legacy) Oregon State University Tanguay Lab 120 Hour Post-fertilization zebrafish Assay for Eye Malformation (AID 2283636);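 note: binary presence or absence of eye malformation scored by brightfield in 120 hpf larvae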
# Summary of the method: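 Binary brightfield scoring of eye defects at 120 hpf after static exposure from 6 hpf of single pronase-dechorionated wild-type embryos (28C, 0.64% DMSO). Non-mortality endpoints omitted where embryos died; fit vs DMSO.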
# [11] = Tanguay_ZF_120hpf_SNOU_legacy: (Legacy) Oregon State University Tanguay Lab 120 Hour Post-fertilization zebrafish Assay for Snout Malformation (AID 2283637)
# Summary of the method: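 Binary snout-malformation call at 120 hpf in wild-type 5D embryos, chorion removed by pronase, under static exposure from 6 hpf at 28C (0.64% DMSO). Embryos dying by 24 or 120 hpf excluded.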
# [12] = Tanguay_ZF_120hpf_JAW_legacy: (Legacy) Oregon State University Tanguay Lab 120 Hour Post-fertilization zebrafish Assay for Jaw Malformation (AID 2283638);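 for AC50: active means more embryos with jaw malformation than DMSO controls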
# Summary of the method: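 Steps: dechorionate 4 hpf embryos (pronase); plate 1/well at 6 hpf; add test chemical, 0.64% DMSO final; seal, cover, hold at 28C statically to 120 hpf; score jaw defect presence/absence microscopically. Dead embryos not scored.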
# [13] = Tanguay_ZF_120hpf_OTIC_legacy: (Legacy) Oregon State University Tanguay Lab 120 Hour Post-fertilization zebrafish Assay for Otic Vesicle Malformation (AID 2283639)
# Summary of the method: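 Statically exposed wild-type 5D zebrafish embryos, kept sealed and dark at 28C through 120 hours post fertilization, were examined by brightfield microscopy for otic vesicle defects. Responses were recorded as present or absent and analysed relative to DMSO.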
# [14] = LTEA_HepaRG_LDH_cytotoxicity: Cytotoxicity Assessment in the Life Technologies and Expression Analysis (LTEA) Assay (AID 2283563)
# Summary of the method: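 Cells were thawed and plated for 48 h. Medium was then replaced with serum-free induction medium. Chemicals (8 half-log points, maximum 100 uM, 0.5% DMSO) were added in duplicate for 48 h, after which spent medium was assayed for LDH.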
# [15] = TOX21_p53_BLA_p3_viability: Viability Assessment in the Tox21 HCT-116 p53 Agonism Beta-lactamase Assay, Phase 3 (AID 2283593);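 note: cells exposed to compound for 16 h before reading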
# Summary of the method: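 Cellular ATP was quantified by CellTiter-Glo luminescence, read after 30 min at room temperature. Beforehand, HCT116 cells (4000/well) received compound 5 h post-seeding, 217-fold diluted from DMSO, then incubated 16 h at 37C.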
# [16] = target: Cellular tumor antigen p53 (Homo sapiens) (UniProt P04637); assay: TOX21_p53_BLA_p3_ratio: Tox21 HCT-116 p53 Agonism Beta-lactamase Assay, Ratio, Phase 3 (AID 2283596)
# Summary of the method: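 Cells were seeded at 4000/well, rested 5 h at 37C, then dosed with DMSO compound solutions (217-fold dilution) for 16 h. CCF4-AM substrate was loaded for 2 h at room temperature, and the 460/530 nm emission ratio was fitted for gain of signal versus DMSO.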
# [17] = Tanguay_ZF_120hpf_PE_legacy: (Legacy) Oregon State University Tanguay Lab 120 Hour Post-fertilization zebrafish Assay for Pericardial Edema (AID 2283640);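 for AC50: potency for increased incidence of pericardial edema versus DMSO baseline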
# Summary of the method: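 Embryos from wild-type 5D adults were staged, then dosed in 0.64% DMSO. They were kept sealed in the dark at 28C until 120 hpf. Pericardial edema was then recorded as present or absent.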
# [18] = Tanguay_ZF_120hpf_YSE_legacy: (Legacy) Oregon State University Tanguay Lab 120 Hour Post-fertilization zebrafish Assay for Yolk Sac Edema (AID 2283634)
# Summary of the method: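 Dechorionate (pronase, 4 hpf) → place one 6 hpf embryo per well → static compound exposure, sealed and foil-covered, 28C, to 120 hpf → record yolk sac edema as present or absent. Final DMSO 0.64%.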
# [19] = ATG_XTT_Cytotoxicity: Cytotoxicity Assessment in the Attagene TRANS-FACTORIAL HepG2 Assay (AID 2283584)
# Summary of the method: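 Cells: human HepG2, transiently transfected with MRTU reporter constructs. Exposure 24 h. Readout: XTT, cell number. Baseline/neg ctrl DMSO; loss-of-signal scored.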
smiles,measurement,setting,value
COc1ccc2sc(C(=O)Nc3nnn[nH]3)c(OC(C)C)c2c1,outcome,[1],inactive
same,AC50,[2],13.2 µM (active)
same,outcome,[3],inactive
same,AC50,[4],14.3 µM (active)
same,outcome,[5],inactive
same,outcome,[6],inactive
same,outcome,[7],inactive
same,outcome,[8],inactive
same,outcome,[9],inactive
same,outcome,[10],inactive
same,outcome,[11],inactive
same,outcome,[12],inactive
same,outcome,[13],inactive
CCOC(=O)COc1ccc2c(c1)CC(NCC(O)c1cccc(Cl)c1)CC2 (stereo unspecified),AC50,[1],45.8 µM (active)
same,outcome,[14],inactive
same,AC50,[3],70.3 µM (active)
same,outcome,[15],inactive
same,outcome,[16],inactive
same,AC50,[4],80 µM (active)
same,outcome,[5],inactive
same,outcome,[6],inactive
same,AC50,[7],71.7 µM (active)
same,AC50,[8],15.6 µM (active)
same,outcome,[9],inactive
same,outcome,[10],inactive
same,outcome,[11],inactive
same,outcome,[12],inactive
same,outcome,[13],inactive
same,outcome,[17],inactive
CCCCCCCCO,outcome,[1],inactive
same,outcome,[14],inactive
same,outcome,[3],inactive
same,outcome,[6],inactive
same,outcome,[7],inactive
same,outcome,[8],inactive
same,outcome,[18],inactive
same,outcome,[10],inactive
same,outcome,[11],inactive
same,outcome,[12],inactive
same,outcome,[17],inactive
COC(=O)CC(=O)OC,outcome,[1],inactive
same,outcome,[14],inactive
same,outcome,[2],inactive
same,outcome,[3],inactive
same,outcome,[16],inactive
same,outcome,[4],inactive
same,outcome,[5],inactive
same,outcome,[6],inactive
same,outcome,[7],inactive
same,outcome,[8],inactive
same,outcome,[18],inactive
same,outcome,[9],inactive
same,outcome,[11],inactive
same,outcome,[12],inactive
same,outcome,[13],inactive
Nc1ccc(Nc2ccccc2)cc1,outcome,[1],inactive
same,AC50,[3],86 µM (active)
same,outcome,[3],inactive
same,outcome,[4],inactive
same,outcome,[5],inactive
same,outcome,[6],inactive
same,outcome,[7],inactive
same,AC50,[8],33.2 µM (active)
same,AC50,[9],43.8 µM (active)
same,AC50,[10],45.8 µM (active)
same,AC50,[11],34.9 µM (active)
same,AC50,[12],27.2 µM (active)
same,outcome,[13],inactive
same,AC50,[17],40 µM (active)
CCNc1ccccc1,outcome,[1],inactive
same,outcome,[14],inactive
same,outcome,[3],inactive
same,outcome,[4],inactive
same,outcome,[5],inactive
same,outcome,[7],inactive
same,outcome,[8],inactive
same,outcome,[9],inactive
same,outcome,[10],inactive
same,outcome,[11],inactive
same,outcome,[12],inactive
same,outcome,[13],inactive
same,outcome,[17],inactive
Cn1cnc([N+](=O)[O-])c1Sc1ncnc2nc[nH]c12,outcome,[1],inactive
same,outcome,[19],inactive
same,outcome,[2],inactive
same,AC50,[3],18.9 µM (active) and 31.3 µM (active)
same,AC50,[16],30 µM (active) and 33.1 µM (active)
same,AC50,[4],1.62 µM (active)
same,outcome,[4],inactive
same,AC50,[5],29.8 µM (active) and 34.8 µM (active)
same,outcome,[6],inactive
same,AC50,[7],22.2 µM (active) and 34.3 µM (active)
same,outcome,[8],inactive
same,outcome,[9],inactive
same,outcome,[11],inactive
same,outcome,[12],inactive
same,outcome,[13],inactive
CCCC(=O)OCC,outcome,[1],inactive
same,outcome,[14],inactive
same,outcome,[3],inactive
same,outcome,[15],inactive
same,outcome,[16],inactive
same,outcome,[8],inactive
same,outcome,[9],inactive
same,outcome,[10],inactive
same,outcome,[11],inactive
same,outcome,[12],inactive
same,outcome,[13],inactive
same,outcome,[17],inactive
O=C(NS(=O)(=O)/C=C/c1ccccc1)c1ccc(F)cc1Cl,AC50,[1],26.3 µM (active)
same,outcome,[19],inactive
same,AC50,[3],13 µM (active)
same,AC50,[5],13.5 µM (active)
same,AC50,[7],22 µM (active)
same,outcome,[8],inactive
same,outcome,[9],inactive
same,outcome,[10],inactive
same,outcome,[11],inactive
same,outcome,[12],inactive
same,outcome,[13],inactive
same,outcome,[17],inactive
